Drawing on PubChem BioAssay AID434970 (Sanford-Burnham Center for Chemical Genomics, 2010), this text covers activation factor and activity change, negative = activation for 23 molecules.

Screen size: about 11,000 compounds; about 310 (2.8%) were called active. Cut-off read from the data, not from the text of the source: active = activity change below about -85%; inactive = the rest. The sample as a whole holds a higher share of actives than the screen did.

In this assay the test system is intestinal alkaline phosphatase [Mus musculus]. Briefly: activators of mouse IAP, confirmation, biochemical, luminescence, single concentration (AID 434970). Particulars: purified mouse IAP, CDP-Star luminescence, 30 min, at 10 µM; activation factor: measured here: IAP activation factor, stronger effect = higher value; activity change, negative = activation: stronger effect = lower value.
Regarding `S=C(Nc1ccc(Br)cc1)NC1CCCCC1`, the activation factor was found to be 1.71 and the activity change, negative = activation was -70.7% (inactive).
The matching figures for `COc1ccc(C2(CNC(=O)Cc3ccc(OC)c(OC)c3)CCOCC2)cc1`: 0.999 and 0.05% (inactive).
As to `CCCOc1ccc(Oc2cc(C)nc(SC)n2)nn1`, the activation factor was 1.01 and the activity change, negative = activation is -1% (inactive).
With `COC(=O)c1oc2ccc(Cl)cc2c1N`, the activation factor was found to be 0.915 and the activity change, negative = activation was 8.55% (inactive).
The matching figures for `Cn1nnnc1SCC(=O)N1CCN(c2ccc(Cl)cc2)CC1`: 1.06 and -5.85% (inactive).
Turning to `CCCc1n[nH]c2c1/C(=N\O)CCC2`, the activation factor came out at 1.05 and the activity change, negative = activation is -5.35% (inactive).
With `COc1ccc(C2NCCO2)cc1OC` (stereo unspecified), the activation factor came out at 0.954 and the activity change, negative = activation was 4.65% (inactive).
The corresponding values for `Cc1cccc(-c2noc(CCC(=O)N3CCN(c4cc(C)ccc4C)CC3)n2)c1` are 0.938 and 6.25% (inactive).
The corresponding values for `CC(C)C(OC(=O)c1ccco1)C(=O)NC1CCCCC1` (stereo unspecified) are 0.964 and 3.65% (inactive).
The matching figures for `CC(C)CC(c1nnnn1Cc1cccs1)N1CCN(c2nc3ccccc3s2)CC1` (stereo unspecified): 0.985 and 1.5% (inactive).
As to `Cc1ccc(S(=O)(=O)N2CCC(C(=O)Nc3ccc(C(C)C)cc3)CC2)cc1`, the activation factor came to 3.49 and the activity change, negative = activation was -249% (active).
The corresponding values for `Cc1cc(C)cc(NC(=O)Nc2ccc3c(c2)N(C)C(=O)CS3)c1` are 2.54 and -154% (active).
The matching figures for `Cc1ccc(NC2=NC(C(=O)Nc3ccc(C)c(C)c3)CC(=O)N2)cc1` (stereo unspecified): 0.958 and 4.15% (inactive).
As to `CS(=O)(=O)Nc1ccccc1C(=O)c1ccccc1`, the activation factor worked out at 1.04 and the activity change, negative = activation was -3.7% (inactive).
Regarding `Cc1ccc(CNC(=O)c2cc(-c3ccccc3)nn2Cc2cc(C)no2)cc1`, the activation factor was determined as 2.26 and the activity change, negative = activation is -126% (active).
Consider `COc1ccc(OC)c(NC2=NC3(CCCCC3)N=C(N)N2)c1`, for which the activation factor came to 1.17 and the activity change, negative = activation was -16.5% (inactive).
The corresponding values for `COc1ccc(NC(=O)NCc2ccncc2)cc1` are 1.01 and -0.85% (inactive).
As to `CC(OC(=O)c1cccs1)C(=O)NCC1CCCO1` (stereo unspecified), the activation factor stood at 1.09 and the activity change, negative = activation was -9% (inactive).
The corresponding values for `Cc1csc(SCc2ccccc2C(=O)O)n1` are 0.948 and 5.2% (inactive).
Consider `Cn1c(=O)cc(SCC(=O)Nc2cccnc2)c2ccccc21`, for which the activation factor was 0.952 and the activity change, negative = activation was 4.8% (inactive).
Regarding `COc1ccc(S(=O)(=O)N(C)C[C@H]2Oc3ccc(NC(=O)NC4CCCCC4)cc3C(=O)N([C@H](C)CO)C[C@@H]2C)cc1`, the activation factor is 2.74 and the activity change, negative = activation was -174% (active).
The corresponding values for `COc1ccc(C(c2nnnn2CS(=O)(=O)c2ccc(C)cc2)N2CCN(c3ncccn3)CC2)cc1` (stereo unspecified) are 0.922 and 7.75% (inactive).
Regarding `Cc1ccc(NC(=O)Nc2ccc(F)cc2)cc1Cl`, the activation factor was determined as 1.51 and the activity change, negative = activation was -50.8% (inactive).
